# In publication PMC7862700, “An all-to-all approach to the identification of sequence-specific readers for epigenetic DNA modifications on cytosine”:
# Columns and labels:
# Experiment in all cases: DAPPL (digital affinity profiling via proximity ligation, sequencing); 10 mM Tris-HCl pH 7.5, 50 mM NaCl, 1 mM DTT, 4% glycerol, room temperature, 30 min; GST-TFs on glutathione beads, 16-mer random dsDNA library, 0.1% formaldehyde crosslink after washing; high values mean tight binding
# FEV = target: T1, FEV (Homo sapiens, UniProt Q99581 1-238); details: protein: recombinant; tags: N-terminal GST; dsDNA, one strand shown
# T1 sequence: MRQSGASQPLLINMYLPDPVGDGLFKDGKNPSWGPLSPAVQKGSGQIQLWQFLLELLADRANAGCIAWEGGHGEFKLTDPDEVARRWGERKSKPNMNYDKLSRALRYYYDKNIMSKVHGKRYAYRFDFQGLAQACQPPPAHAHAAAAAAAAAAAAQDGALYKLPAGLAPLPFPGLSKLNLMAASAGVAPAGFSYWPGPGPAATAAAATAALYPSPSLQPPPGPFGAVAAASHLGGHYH
# Summary of the method: (§1)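 Sequencing on an Illumina NextSeq500 followed washing, crosslinking with 0.1% formaldehyde, proximity ligation (BsaI/T4 ligase, 1 h, 37 °C) and PCR amplification of pools that had been incubated for 30 min at room temperature with 200 nmole of a random double-stranded 16-mer DNA library in Tris/NaCl/DTT/glycerol buffer. Each pool held DNA-barcoded human transcription factors, expressed in yeast as GST fusions and captured on glutathione beads, plus a tag-only sample. Binding signal is a hexamer's read frequency for a factor divided by its frequency in the tag-only sample.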
# ETV5 = ETV5 (Homo sapiens, UniProt P41161 1-510); details: protein: recombinant; tags: N-terminal GST; dsDNA, one strand shown
# ETV5, sequence (P41161 whole entry): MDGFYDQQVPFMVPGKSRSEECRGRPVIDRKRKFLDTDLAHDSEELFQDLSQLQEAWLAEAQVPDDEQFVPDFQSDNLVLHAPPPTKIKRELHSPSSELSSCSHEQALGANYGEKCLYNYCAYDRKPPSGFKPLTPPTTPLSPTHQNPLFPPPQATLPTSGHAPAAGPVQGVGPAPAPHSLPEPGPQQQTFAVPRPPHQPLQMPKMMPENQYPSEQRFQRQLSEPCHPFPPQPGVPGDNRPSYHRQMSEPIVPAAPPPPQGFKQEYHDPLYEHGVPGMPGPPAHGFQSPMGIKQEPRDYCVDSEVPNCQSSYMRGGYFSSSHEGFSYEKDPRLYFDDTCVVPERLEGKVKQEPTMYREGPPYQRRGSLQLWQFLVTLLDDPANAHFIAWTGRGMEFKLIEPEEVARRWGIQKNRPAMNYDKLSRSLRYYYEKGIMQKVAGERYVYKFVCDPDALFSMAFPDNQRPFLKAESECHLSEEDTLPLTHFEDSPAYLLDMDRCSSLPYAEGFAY
# Summary of the method: as §1
# HSF1 = HSF1 (Homo sapiens, UniProt Q00613 1-529); details: protein: recombinant; tags: N-terminal GST; chain copies: 3; dsDNA, one strand shown
# HSF1, sequence (Q00613 whole entry): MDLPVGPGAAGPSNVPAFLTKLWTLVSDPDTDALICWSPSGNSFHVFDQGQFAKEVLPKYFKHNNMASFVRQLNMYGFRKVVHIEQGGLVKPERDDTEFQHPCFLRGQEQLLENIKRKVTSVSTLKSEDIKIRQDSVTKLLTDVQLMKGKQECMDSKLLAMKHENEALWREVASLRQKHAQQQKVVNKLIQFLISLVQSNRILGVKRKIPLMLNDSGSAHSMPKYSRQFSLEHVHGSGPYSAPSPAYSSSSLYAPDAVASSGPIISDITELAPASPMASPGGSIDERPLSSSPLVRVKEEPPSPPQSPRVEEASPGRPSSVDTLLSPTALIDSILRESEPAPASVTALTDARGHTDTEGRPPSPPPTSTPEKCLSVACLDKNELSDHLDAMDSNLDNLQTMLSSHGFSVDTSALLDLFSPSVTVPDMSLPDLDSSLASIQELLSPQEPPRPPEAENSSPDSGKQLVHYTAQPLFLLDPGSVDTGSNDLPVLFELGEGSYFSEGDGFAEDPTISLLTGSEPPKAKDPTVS
# Summary of the method: as §1
# SPIC = target: T2, SPIC (Homo sapiens, UniProt Q8N5J4 1-248); details: protein: recombinant; tags: N-terminal GST; dsDNA, one strand shown
# T2 sequence: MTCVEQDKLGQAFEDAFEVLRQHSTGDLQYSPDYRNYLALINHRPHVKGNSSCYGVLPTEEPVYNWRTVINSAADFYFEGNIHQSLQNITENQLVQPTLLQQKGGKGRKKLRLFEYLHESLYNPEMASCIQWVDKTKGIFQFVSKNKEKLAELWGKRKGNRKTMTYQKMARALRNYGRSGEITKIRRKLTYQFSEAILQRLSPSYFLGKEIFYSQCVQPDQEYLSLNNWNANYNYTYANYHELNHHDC
# Summary of the method: as §1
# ELF4 = ELF4 (Homo sapiens, UniProt Q99607 1-663); details: protein: recombinant; tags: N-terminal GST; dsDNA, one strand shown
# ELF4, sequence (Q99607 whole entry): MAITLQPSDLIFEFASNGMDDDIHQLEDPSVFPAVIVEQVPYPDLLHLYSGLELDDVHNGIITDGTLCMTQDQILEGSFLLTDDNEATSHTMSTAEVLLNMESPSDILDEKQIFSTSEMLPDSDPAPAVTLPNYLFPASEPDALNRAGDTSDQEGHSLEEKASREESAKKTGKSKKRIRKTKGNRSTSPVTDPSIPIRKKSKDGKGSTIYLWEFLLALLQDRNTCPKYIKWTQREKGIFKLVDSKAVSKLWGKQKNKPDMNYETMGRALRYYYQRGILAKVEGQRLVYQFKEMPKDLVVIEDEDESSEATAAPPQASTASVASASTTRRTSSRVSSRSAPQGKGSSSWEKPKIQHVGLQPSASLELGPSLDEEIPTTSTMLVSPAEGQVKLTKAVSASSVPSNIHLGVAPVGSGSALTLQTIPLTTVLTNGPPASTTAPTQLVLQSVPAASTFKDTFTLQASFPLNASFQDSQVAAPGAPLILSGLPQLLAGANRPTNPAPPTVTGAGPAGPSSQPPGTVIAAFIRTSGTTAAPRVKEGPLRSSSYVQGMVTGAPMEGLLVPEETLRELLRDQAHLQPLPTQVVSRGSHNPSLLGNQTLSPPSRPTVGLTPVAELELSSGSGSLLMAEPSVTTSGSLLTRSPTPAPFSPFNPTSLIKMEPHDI
# Summary of the method: as §1
# ELK4 = target: T3, ELK4 (Homo sapiens, UniProt P28324-2 1-405); details: protein: recombinant; tags: N-terminal GST; dsDNA, one strand shown
# T3 sequence: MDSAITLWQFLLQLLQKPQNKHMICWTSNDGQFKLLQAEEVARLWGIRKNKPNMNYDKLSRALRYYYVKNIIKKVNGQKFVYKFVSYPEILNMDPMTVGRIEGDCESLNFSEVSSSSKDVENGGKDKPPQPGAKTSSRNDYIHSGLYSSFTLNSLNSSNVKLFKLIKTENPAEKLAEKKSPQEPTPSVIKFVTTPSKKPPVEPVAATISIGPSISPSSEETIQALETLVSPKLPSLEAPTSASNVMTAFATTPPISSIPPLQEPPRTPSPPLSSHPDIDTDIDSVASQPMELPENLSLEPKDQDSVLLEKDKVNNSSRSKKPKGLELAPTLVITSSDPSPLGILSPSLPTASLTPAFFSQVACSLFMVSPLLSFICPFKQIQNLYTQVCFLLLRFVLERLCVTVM
# Summary of the method: as §1
# ETV2 = target: T4, ETV2 (Homo sapiens, UniProt O00321 1-342); details: protein: recombinant; tags: N-terminal GST; dsDNA, one strand shown
# T4 sequence: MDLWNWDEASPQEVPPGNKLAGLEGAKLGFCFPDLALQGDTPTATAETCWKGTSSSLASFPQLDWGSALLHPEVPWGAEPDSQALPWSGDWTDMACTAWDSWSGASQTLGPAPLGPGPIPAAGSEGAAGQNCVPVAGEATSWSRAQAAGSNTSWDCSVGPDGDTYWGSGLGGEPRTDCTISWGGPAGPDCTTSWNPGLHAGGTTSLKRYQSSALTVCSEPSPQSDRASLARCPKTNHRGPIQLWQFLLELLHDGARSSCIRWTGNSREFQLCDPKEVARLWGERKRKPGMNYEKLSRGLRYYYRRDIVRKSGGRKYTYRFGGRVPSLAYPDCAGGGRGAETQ
# Summary of the method: as §1
# ELF3 = target: T5, ELF3 (Homo sapiens, UniProt P78545 1-371); details: protein: recombinant; tags: N-terminal GST; dsDNA, one strand shown
# T5 sequence: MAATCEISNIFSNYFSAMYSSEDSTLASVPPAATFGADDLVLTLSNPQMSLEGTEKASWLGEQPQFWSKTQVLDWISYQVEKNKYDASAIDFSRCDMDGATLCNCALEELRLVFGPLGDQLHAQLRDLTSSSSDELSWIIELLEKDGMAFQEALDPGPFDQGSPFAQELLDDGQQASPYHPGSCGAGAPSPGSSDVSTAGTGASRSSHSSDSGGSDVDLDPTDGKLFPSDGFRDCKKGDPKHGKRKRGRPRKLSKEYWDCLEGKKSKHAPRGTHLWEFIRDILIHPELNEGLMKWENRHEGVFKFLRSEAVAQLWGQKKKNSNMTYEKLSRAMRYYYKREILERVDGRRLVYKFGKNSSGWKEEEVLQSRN
# Summary of the method: as §1
# CRX = CRX (Homo sapiens, UniProt O43186 1-299); details: protein: recombinant; tags: N-terminal GST; dsDNA, one strand shown
# CRX, sequence (O43186 whole entry): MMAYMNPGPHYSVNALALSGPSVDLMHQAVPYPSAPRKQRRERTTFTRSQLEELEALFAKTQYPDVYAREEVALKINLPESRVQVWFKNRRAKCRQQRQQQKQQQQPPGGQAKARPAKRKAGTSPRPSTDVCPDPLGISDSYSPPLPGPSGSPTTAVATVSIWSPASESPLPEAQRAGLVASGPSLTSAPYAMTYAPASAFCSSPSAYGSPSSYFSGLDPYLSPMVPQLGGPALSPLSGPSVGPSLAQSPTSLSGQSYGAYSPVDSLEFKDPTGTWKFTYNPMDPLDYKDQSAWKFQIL
# Summary of the method: as §1
# ETV1 = ETV1 (Homo sapiens, UniProt P50549 1-477); details: protein: recombinant; tags: N-terminal GST; dsDNA, one strand shown
# ETV1, sequence (P50549 whole entry): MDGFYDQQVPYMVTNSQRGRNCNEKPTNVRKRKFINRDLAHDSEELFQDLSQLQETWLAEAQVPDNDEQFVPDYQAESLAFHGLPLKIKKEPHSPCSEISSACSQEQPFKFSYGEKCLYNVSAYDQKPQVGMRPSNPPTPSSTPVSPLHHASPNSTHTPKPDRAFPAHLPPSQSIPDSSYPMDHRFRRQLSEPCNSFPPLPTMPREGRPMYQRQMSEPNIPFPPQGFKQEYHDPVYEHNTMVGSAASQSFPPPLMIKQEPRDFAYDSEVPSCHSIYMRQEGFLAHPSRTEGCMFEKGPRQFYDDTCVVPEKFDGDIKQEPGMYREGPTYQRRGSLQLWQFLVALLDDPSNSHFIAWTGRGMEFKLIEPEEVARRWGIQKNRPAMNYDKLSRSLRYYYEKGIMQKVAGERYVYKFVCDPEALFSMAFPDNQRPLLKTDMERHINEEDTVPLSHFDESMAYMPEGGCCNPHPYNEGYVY
# Summary of the method: as §1
# ERF = target: T6, ERF (Homo sapiens, UniProt P50548 1-548); details: protein: recombinant; tags: N-terminal GST; dsDNA, one strand shown
# T6 sequence: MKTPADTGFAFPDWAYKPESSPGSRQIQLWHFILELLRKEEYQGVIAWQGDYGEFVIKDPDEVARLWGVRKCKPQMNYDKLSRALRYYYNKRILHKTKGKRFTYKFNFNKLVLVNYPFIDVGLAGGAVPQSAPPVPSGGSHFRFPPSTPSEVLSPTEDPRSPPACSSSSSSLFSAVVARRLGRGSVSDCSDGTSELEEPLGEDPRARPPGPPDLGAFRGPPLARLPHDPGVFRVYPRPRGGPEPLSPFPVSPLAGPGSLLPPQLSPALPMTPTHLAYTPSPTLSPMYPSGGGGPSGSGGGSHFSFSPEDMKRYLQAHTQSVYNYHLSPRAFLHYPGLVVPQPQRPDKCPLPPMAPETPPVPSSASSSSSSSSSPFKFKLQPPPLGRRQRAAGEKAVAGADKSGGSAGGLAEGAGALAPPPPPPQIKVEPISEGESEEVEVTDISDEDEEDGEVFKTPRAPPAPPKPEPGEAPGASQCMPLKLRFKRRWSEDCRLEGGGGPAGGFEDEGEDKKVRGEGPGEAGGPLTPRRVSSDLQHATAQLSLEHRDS
# Summary of the method: as §1
# ETV3L = target: T7, ETV3L (Homo sapiens, UniProt Q6ZN32 1-361); details: protein: recombinant; tags: N-terminal GST; dsDNA, one strand shown
# T7 sequence: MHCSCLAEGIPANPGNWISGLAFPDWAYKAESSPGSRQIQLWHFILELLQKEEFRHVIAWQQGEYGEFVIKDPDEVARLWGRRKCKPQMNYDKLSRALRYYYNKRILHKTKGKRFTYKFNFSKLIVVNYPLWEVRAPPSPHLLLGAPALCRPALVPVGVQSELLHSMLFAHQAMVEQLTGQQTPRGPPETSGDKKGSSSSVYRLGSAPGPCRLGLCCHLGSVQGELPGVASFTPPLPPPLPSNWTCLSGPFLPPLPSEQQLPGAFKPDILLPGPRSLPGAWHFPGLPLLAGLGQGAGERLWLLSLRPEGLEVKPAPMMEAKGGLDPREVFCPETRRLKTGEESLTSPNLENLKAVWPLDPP
# Summary of the method: as §1
# ETS2 = target: T8, ETS2 (Homo sapiens, UniProt P15036 1-469); details: protein: recombinant; tags: N-terminal GST; dsDNA, one strand shown
# T8 sequence: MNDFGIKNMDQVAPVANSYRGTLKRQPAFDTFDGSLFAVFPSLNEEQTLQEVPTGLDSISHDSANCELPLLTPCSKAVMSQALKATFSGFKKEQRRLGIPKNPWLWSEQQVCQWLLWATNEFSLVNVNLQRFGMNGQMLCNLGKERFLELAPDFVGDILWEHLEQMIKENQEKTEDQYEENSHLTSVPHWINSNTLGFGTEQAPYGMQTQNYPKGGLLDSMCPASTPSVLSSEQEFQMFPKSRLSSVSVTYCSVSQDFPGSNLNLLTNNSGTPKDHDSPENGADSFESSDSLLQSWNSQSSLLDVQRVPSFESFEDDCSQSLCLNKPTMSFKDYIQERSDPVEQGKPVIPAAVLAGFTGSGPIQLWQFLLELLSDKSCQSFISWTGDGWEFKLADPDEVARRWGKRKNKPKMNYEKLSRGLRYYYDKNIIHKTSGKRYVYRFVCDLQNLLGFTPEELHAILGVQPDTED
# Summary of the method: as §1
# SPDEF = target: T9, SPDEF (Homo sapiens, UniProt O95238 1-335); details: protein: recombinant; tags: N-terminal GST; dsDNA, one strand shown
# T9 sequence: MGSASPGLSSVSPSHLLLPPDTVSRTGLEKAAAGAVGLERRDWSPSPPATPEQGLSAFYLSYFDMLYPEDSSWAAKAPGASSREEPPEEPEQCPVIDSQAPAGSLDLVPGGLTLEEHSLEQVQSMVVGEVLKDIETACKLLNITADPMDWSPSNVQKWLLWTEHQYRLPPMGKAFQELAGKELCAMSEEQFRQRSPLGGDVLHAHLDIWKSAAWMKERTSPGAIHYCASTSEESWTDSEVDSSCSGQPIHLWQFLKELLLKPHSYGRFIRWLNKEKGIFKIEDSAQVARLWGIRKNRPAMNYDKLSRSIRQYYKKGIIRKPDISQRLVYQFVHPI
# Summary of the method: as §1
# ETV7 = target: T10, ETV7 (Homo sapiens, UniProt Q9Y603 1-341); details: protein: recombinant; tags: N-terminal GST; dsDNA, one strand shown
# T10 sequence: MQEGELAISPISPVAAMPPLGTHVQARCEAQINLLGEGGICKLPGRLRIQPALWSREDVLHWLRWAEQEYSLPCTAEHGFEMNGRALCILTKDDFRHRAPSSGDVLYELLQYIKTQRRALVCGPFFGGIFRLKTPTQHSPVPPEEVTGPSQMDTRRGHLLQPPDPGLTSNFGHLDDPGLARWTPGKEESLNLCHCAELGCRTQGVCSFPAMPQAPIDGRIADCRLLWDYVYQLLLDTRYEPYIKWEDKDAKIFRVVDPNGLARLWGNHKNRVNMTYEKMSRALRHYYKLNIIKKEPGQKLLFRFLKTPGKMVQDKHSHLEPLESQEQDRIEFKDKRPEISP
# Summary of the method: as §1
# ELF5 = target: T11, ELF5 (Homo sapiens, UniProt Q9UKW6-2 1-255); details: protein: recombinant; tags: N-terminal GST; dsDNA, one strand shown
# T11 sequence: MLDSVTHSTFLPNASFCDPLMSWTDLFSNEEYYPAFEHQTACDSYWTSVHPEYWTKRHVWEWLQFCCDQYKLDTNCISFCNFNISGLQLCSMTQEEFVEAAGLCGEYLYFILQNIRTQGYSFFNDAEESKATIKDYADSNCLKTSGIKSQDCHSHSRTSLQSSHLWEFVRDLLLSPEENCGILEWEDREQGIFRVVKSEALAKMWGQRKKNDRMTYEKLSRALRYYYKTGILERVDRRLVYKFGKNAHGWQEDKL
# Summary of the method: as §1
# ETV3 = target: T12, ETV3 (Homo sapiens, UniProt P41162-2 1-143); details: protein: recombinant; tags: N-terminal GST; dsDNA, one strand shown
# T12 sequence: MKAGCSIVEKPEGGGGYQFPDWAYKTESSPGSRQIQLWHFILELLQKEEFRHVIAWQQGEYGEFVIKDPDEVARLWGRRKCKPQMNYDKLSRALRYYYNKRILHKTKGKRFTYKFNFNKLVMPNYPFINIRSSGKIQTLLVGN
# Summary of the method: as §1
# ETV6 = ETV6 (Homo sapiens, UniProt P41212 1-452); details: protein: recombinant; tags: N-terminal GST; dsDNA, one strand shown
# ETV6, sequence (P41212 whole entry): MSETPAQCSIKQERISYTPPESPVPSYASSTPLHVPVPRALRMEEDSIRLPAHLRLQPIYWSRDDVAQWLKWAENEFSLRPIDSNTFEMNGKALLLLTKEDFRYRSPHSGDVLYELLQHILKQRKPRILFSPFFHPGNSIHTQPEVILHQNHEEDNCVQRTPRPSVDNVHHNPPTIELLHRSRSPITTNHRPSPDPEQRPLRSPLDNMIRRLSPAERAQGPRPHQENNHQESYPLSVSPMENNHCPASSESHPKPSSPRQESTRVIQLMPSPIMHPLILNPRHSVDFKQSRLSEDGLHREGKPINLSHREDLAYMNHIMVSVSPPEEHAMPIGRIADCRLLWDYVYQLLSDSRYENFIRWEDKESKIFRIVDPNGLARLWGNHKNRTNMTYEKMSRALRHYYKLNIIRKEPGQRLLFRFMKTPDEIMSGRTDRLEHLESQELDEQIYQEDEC
# Summary of the method: as §1
sequence,measurement,setting,value
TATACG,binding signal,FEV,"1.18 fold enrichment (6-mer frequency, TF over GST control)"
same,binding signal,ETV5,"1.25 fold enrichment (6-mer frequency, TF over GST control)"
same,binding signal,HSF1,"1.27 fold enrichment (6-mer frequency, TF over GST control)"
same,binding signal,SPIC,"1.1 fold enrichment (6-mer frequency, TF over GST control)"
same,binding signal,ELF4,"1.31 fold enrichment (6-mer frequency, TF over GST control)"
same,binding signal,ELK4,"1.14 fold enrichment (6-mer frequency, TF over GST control)"
same,binding signal,ETV2,"1.15 fold enrichment (6-mer frequency, TF over GST control)"
same,binding signal,ELF3,"1.26 fold enrichment (6-mer frequency, TF over GST control)"
same,binding signal,CRX,"1.39 fold enrichment (6-mer frequency, TF over GST control)"
same,binding signal,ETV1,"1.32 fold enrichment (6-mer frequency, TF over GST control)"
same,binding signal,ERF,"1.39 fold enrichment (6-mer frequency, TF over GST control)"
same,binding signal,ETV3L,"1.15 fold enrichment (6-mer frequency, TF over GST control)"
same,binding signal,ETS2,"1.37 fold enrichment (6-mer frequency, TF over GST control)"
same,binding signal,SPDEF,"1.39 fold enrichment (6-mer frequency, TF over GST control)"
same,binding signal,ETV7,"1.39 fold enrichment (6-mer frequency, TF over GST control)"
same,binding signal,ELF5,"1.35 fold enrichment (6-mer frequency, TF over GST control)"
same,binding signal,ETV3,"1.3 fold enrichment (6-mer frequency, TF over GST control)"
same,binding signal,ETV6,"1.23 fold enrichment (6-mer frequency, TF over GST control)"
